# Source: PubChem BioAssay
# ATXN viability: Viability Counterscreen for Primary qHTS for Inhibitors of ATXN expression; S2 cells (HEK-293 line with an ATXN2-luciferase reporter) viability, CellTiter-Fluor protease fluorescence, 24 h; Potency, µM (titrated, usually from 56.7 µM), usual class: cytotoxic; actives 0.49% (n = 400,000); AID 651635, 2014; note: nearly all actives have a fitted effect of over 40% in size
# KB-3-1 cytotox: qHTS assay for MDR1-selective chemotherapeutics: Primary screen using the parental adenocarcinoma cell KB-3-1 | Potency, µM (doses to about 46.1 µM), actives largely listed as cytotoxic | actives 1.4% (n = 400,000) | KB-3-1 viability, CellTiter-Glo ATP luminescence, 72 h | AID 1347075, 2019; note: % is set by controls: 0 for no effect and ±100 for the full control effect; nearly all actives have a fitted effect of over 60% in size
#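 Here the drug-naive KB-3-1 line serves as comparator for MDR sub-line selectivity; cells received compound titrations, 72 h at 37 °C, then CellTiter-Glo readout.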
# HT1080 IDH1KD tx: qHTS for induction of synthetic lethality in tumor cells producing 2HG: qHTS for the HT-1080-IDH1KD cell line; HT-1080 IDH1 knockdown viability, ATP luminescence, 48 h; Potency, µM (top dose mostly 46.1 µM), for the others: at the top dose activity, negative = toxicity, hits mostly cytotoxic; actives 2% (n = 360,000);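 note: 0% = DMSO wells and -100% = cell-free medium wells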
#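 In this qHTS, HT-1080 cells depleted of IDH1 are exposed for 48 h at 37 °C to compound titrations. Toxicity is scored from CellTiter-Glo luminescence, with DMSO as full viability and medium alone as none.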
# KB-V1 cytotox: qHTS assay for MDR1-selective chemotherapeutics: Primary screen using the drug-selected MDR subline cells KB-V1. KB-V1 MDR cells viability, CellTiter-Glo, 72 h. Potency, µM (series often up to 46.1 µM), usual class: cytotoxic. actives 3.4% (n = 400,000). AID 1347076, 2019; note: % is set by controls: 0 for no effect and ±100 for the full control effect; nearly all actives have a fitted effect of over 60% in size
#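 In this primary screen, KB-V1 cells overexpressing P-gp are incubated with library compounds (lowest to highest concentration) for 72 h at 37 degrees C before a luminescent ATP viability read.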
# ATXN2 expr inh: Primary qHTS for Inhibitors of ATXN expression; HEK-293 ATXN2-luciferase reporter, luminescence, 24 h; actives 0.72% (n = 360,000); AID 1745845, 2022; Potency, µM (top dose mostly 57 µM), for the others: top-dose activity change, negative = inhibition, actives largely listed as inhibitors; note: % is set by controls: 0 for no effect and ±100 for the full control effect; nearly all actives have a fitted effect of over 55% in size
#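 qHTS (up to 57 uM final) was run with 24 h compound exposure of reporter cells at 37 °C. Each well was multiplexed: SteadyGlo luminescence measured ATXN2-luciferase expression after a fluorogenic Gly-Phe-AFC viability readout (25 uM final).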
# HT1080-NT tox: qHTS for induction of synthetic lethality in tumor cells producing 2HG: qHTS for the HT-1080-NT fibrosarcoma cell line. HT-1080-NT fibrosarcoma viability, CellTiter-Glo ATP luminescence, 48 h. Potency, µM (titrated, usually from 46.1 µM), without a hit: top-dose activity, negative = less viability, usual class: cytotoxic. actives 1.6% (n = 360,000);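 note: NT is the 2HG producing partner of a matched IDH1 knockdown line; 0% = DMSO-treated cells and -100% = media-only wells without cells; nearly all actives have a fitted effect of over 55% in size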
#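 HT-1080-NT; 750 cells/well; 5% FBS RPMI; 48 h compound, 37 degrees C; CellTiter-Glo luminescence; curve fitting and curve-class assignment.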
# Starred values were filed as active, the others as inactive; i = inactive; ? = inconclusive; / = not tested or not shown; ! = repeats disagree; [ ] = dose if it differs, or a comment. An excerpt weighted towards active compounds, which were near 6.2% of everything screened. Calls come from the whole dose curve; as a rule, active = well fitted curve in the direction sought with a large enough effect; inconclusive = small, poorly fitted or top-dose-only effect, or another doubt; inactive = no such curve, though single readings can be large; an effect the other way counts as inactive or inconclusive. Potency is the fitted concentration of half-maximal effect.
SMILES,ATXN viability,KB-3-1 cytotox,HT1080 IDH1KD tx,KB-V1 cytotox,ATXN2 expr inh,HT1080-NT tox
CN(CC(=O)NC(=O)NCc1ccccc1)CC(=O)Nc1ccc(Cl)c(C(F)(F)F)c1,i,?,?,?,-16.7%,18.4µM*
Cc1ccc(NC(=O)CCNC(=O)c2ccc(Br)cc2)cc1S(=O)(=O)N1CCCCCC1,i,?,-7.4%,20.6µM*,-30.9%,-8.1%
NC[C@H](Cc1ccccc1)NCCCCC1CCCCC1,i,i,6.9%,i,-11.7%,0.2%
COc1ccc(C2OC(CCc3ccccc3)CC3=C2C(=O)OC(C)(C)O3)cc1 (centres undefined),i,i,-10.5%,i,-8.6%,-5.4%
COc1ccccc1CNc1nc(NCc2ccccc2OC)c2sccc2n1,?,?,23.1µM*,?,?,20.6µM*
COc1cc(OC)cc(C2=Cc3ccccc3C(CC(C)=O)N2c2ccc(-c3cccs3)cc2)c1 (centres undefined),i,?,2.5%,i,12.4%,0.0%
COc1ccc(-c2csc(NC(=O)CSc3nc4ccccc4c(=O)[nH]3)n2)cc1,i,i,16.4µM*,i,-10.1%,18.4µM*
CCC(=O)O[C@H]1[C@H](O[C@@H]2[C@@H](C)[C@H](O[C@H]3C[C@@](C)(OC)[C@@H](O)[C@H](C)O3)[C@@H](C)C(=O)O[C@H](CC)[C@@](C)(O)[C@H](O)[C@@H](C)C(=O)[C@H](C)C[C@@]2(C)O)O[C@H](C)C[C@@H]1N(C)C,15.8µM*!,/,/,/,6.4%,/
C=C(C)C1CC=C(C)/C(=N/NC(=O)c2ccc(NC(=O)CCC)cc2)C1 (centres undefined),i,i,-4.3%,i,-0.2%,5.3%[9.24 µM]
c1cncc(-c2nc(N3CCCCCC3)c3ccccc3n2)c1,i,i,-13.1%,4.11µM*,-22.0%,-7.9%
O=[N+]([O-])c1ccc(NC(=S)NCc2ccc(F)cc2)cc1,i,?,23.1µM*,?,?,?
O=C(CSc1nc2ccc(Nc3nc(N4CCOCC4)nc(N4CCOCC4)n3)cc2s1)N1CCOCC1,i,i,-2.0%,i,2.4%,-3.9%
CC(=O)Nc1ccc(NC(=O)CSc2nc3ccccc3c(=O)n2CCCN2CCOCC2)cc1,?,i,-18.3%,i,-8.4%,-2.0%
CCOC(=O)c1cnc(-n2nc(C)cc2C)nc1NCc1ccccc1,?,?,-3.3%,0.92µM*,?,0.5%
CCC(=O)NC(=S)Nc1c(C)cc(Br)cc1C,i,i,-19.6%,i,-4.5%,-13.9%
Cc1ccc(-c2[nH]ncc2/C=N/n2c(C)nc3ccccc3c2=O)cc1,i,i,-1.3%,i,-5.3%,-10.6%
CN(C)S(=O)(=O)c1ccc(C(=O)Nc2nnc(-c3cccs3)o2)cc1,?,i,?,?,/,-28.8%
CCOC(=O)/C(=N\Nc1ncnc2ccccc12)c1ccc(OC)cc1,i,i,-0.2%,i,-11.6%,-23.6%
CCOc1ccc(C(=O)c2cn(CC(=O)Nc3ccc(C)c(C)c3)c3ccc(OCC)cc3c2=O)cc1,i,i,/,i,3.7%,/
CCc1ccc(NC(=O)c2ccc3c(c2)c(C)c(C)n3Cc2ccccc2)cc1,/,?,/,8.2µM*,/,/
O=C(c1ccncc1)N1N=C(c2ccc(Br)cc2)CC1c1ccccc1O (centres undefined),i,i,?,20.6µM*,?,?
COc1ccc(NC(=O)c2ccc(CN3CCN(c4ccccc4)CC3)cc2)cc1,?,i,-20.1%,i,-23.5%,-9.0%
N#C/C(=C\c1c(Cl)cccc1Cl)c1nc2ccccc2[nH]1,i,i,?,i,1.4%,-19.2%
O=[N+]([O-])c1ccc(NC(=S)N2CCc3ccccc3C2)cc1,?,i,7.3%,23.1µM*,3.8%,-4.5%
O=C(CCCl)Nc1nc2c(s1)CCc1ccccc1-2,?,?,9.2µM*,i,?,9.2µM*
SMILES,ATXN viability,KB-3-1 cytotox,HT1080 IDH1KD tx,KB-V1 cytotox,ATXN2 expr inh,HT1080-NT tox
Cc1cccc2c1-c1sc(C(=O)NCCc3ccc(Cl)cc3)cc1CO2,i,?,/,?,?,/
O=C(c1ccc(N2CCCC2)c([N+](=O)[O-])c1)N1CCN(S(=O)(=O)c2ccccc2)CC1,i,i,3.5%,i,-21.3%,14.4%
CC(NC(=O)c1cc(S(=O)(=O)N2CCOCC2)ccc1F)c1ccc(-n2ccnc2)cc1 (centres undefined),i,i,-2.2%,i,2.6%,0.5%
CCCCSc1nc2c([nH]1)c(=S)n(C)c(=O)n2C,?,7.31µM*,9.4%,1.46µM*,?,1.7%
O=C(Nc1ccc2ccccc2c1)c1ccccc1Cl,i,i,-5.1%,i,/,5.5%
Cc1sc2nc(CN3CCOCC3)nc(NS(=O)(=O)c3ccccc3)c2c1C,i,i,13.9%,i,-19.9%,15.3%
Cc1nn(Cc2ccccc2)c(Cl)c1C(=O)NCCc1ccccc1,i,i,-4.0%,i,6.6%,-1.0%
COc1cccc(NC(=O)CN(C)C(=O)c2ccc(NC3CC3)c([N+](=O)[O-])c2)c1,i,i,-5.5%,7.31µM*,-1.8%,-3.1%
NS(=O)(=O)c1ccc(CCN2C(=O)/C(=C\c3ccc(Cl)cc3)SC2=S)cc1,/,?,5.5%,18.4µM*,25.1µM*,1.9%
COc1cc(-c2cnc3ccccc3c2)cc2c1OCCN(S(=O)(=O)C[C@]13CC[C@H](CC1=O)C3(C)C)C2,i,/,/,/,/,/
O=C(CCCCn1c(=O)[nH]c2ccccc2c1=O)NCCC1=CCCCC1,?,i,0.9%,16.4µM*,1.3%,2.4%
CCCCN1C(=O)C(CC(=O)NCCCCc2ccccc2)CC(C(=O)N2CCCCCC2)=C1C (centres undefined),?,i,9.7%,?,?,2.8%
CN(C)CCCNc1c2ccccc2nc2ccccc12,?,1.64µM*,5.17µM*,11.6µM*,?,4.11µM*
COc1cc(-c2cc(-c3ccc(O)cc3)nc(N)c2C#N)ccc1O,i,?,?,?,27.4%,?
Cc1ccc(NC(=O)/C=C/c2ccc(Cl)cc2)nc1,i,i,-10.6%,i,31.0%[11.3 µM],-1.5%
CCN(CC)S(=O)(=O)c1ccc(C(=O)NCCSc2c(-c3ccccc3)[nH]c3ccccc23)cc1,i,?,/,i,-18.9%,/
Cc1ccc(SCCC(=O)NCc2ccncc2)cc1,i,i,3.6%,?,-6.7%,-2.7%
CCN(CC)S(=O)(=O)c1cccc(-c2nnc(SC(C)C(=O)NCCC3=CCCCC3)o2)c1 (centres undefined),i,?,-9.8%,10.3µM*,-16.9%,-0.9%
CS(=O)(=O)Nc1cccc(-c2cc(NC=O)c3ncc(-c4ccc(F)cc4)n3c2)c1,?,i,8.2µM*,?,?,11.6µM*
COc1cc(NC(=O)c2csc(N)n2)cc(C(=O)Nc2cccc(C(F)(F)F)c2)c1,17.8µM*,5.8µM*,20.6µM*,7.31µM*!,?,16.4µM*
CCN(CC)S(=O)(=O)c1ccc(-c2nnc(SC)o2)cc1,i,i,4.6%,14.6µM*,12.6%,14.9%
COc1cccc(CNC(=O)C2CCCCN2S(=O)(=O)c2ccc(F)cc2)c1 (centres undefined),i,i,/,i,-9.6%,/
